Compound activity as filed in PubChem BioAssay.
Most compounds without a hit are left out; they make up all but 19% or so of the library.
TDP1 cell noCPT – qHTS for Inhibitors of human tyrosyl-DNA phosphodiesterase 1 (TDP1): qHTS in cells in absence of CPT; DT40 Tdp1-/- hTDP1 cells, no CPT, ATP luminescence, 48 h; Potency, µM (series often up to 46.2 µM), inactives show at the highest dose activity change, negative = growth inhibition, hits mostly inhibitors; actives 15% (n = 420,000); AID 686978, 2013; note: potency is the fitted concentration of half-maximal effect; % is set by controls: 0 for no effect and ±100 for the full control effect; nearly all actives have a fitted effect of over 55% in size
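No-CPT arm: Tdp1-/-;hTDP1 DT40 cells (400/well) plus compounds, incubated ≥48 hr at 37 °C. Readout CellTiter-Glo luminescence.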
BCR signal inh – blocks chronic active B-cell receptor signaling; actives 0.05% (n = 340,000); Potency, µM (highest dose often 46.1 µM), inactives show top-dose activity change, negative = inhibition, most hits filed as inhibitors; ABC-DLBCL IkBa-CBG/CBR reporter, luminescence ratio, 4 h; active = well fitted inhibition curve with a large enough effect in the signal ratio, with a control signal flat, not every such curve was filed as active; inconclusive = small, poorly fitted or top-dose-only effect, or effect the other way, or a change in a side signal; the % refers to the signal ratio;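 note: potency is the fitted concentration of half-maximal effect; plate controls were basal doxycycline-induced cells for no effect and cells given 10 µM MG132 for full effect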
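Cell line TMD8 (human ABC DLBCL), stably expressing tet-inducible CBG68-IkBa fusion and CBR; IMDM/0.5% FBS; cpd up to 46 uM; dox induction, 4 h, 37C/5% CO2; dual luminescence; green/red ratio; MG132 control.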
TDP1 cell CPT – growth inhibition of DT40 Tdp1-/-;hTDP1 cells with camptothecin (screen for TDP1 inhibitors); chicken DT40 Tdp1-/-;hTDP1 cells + 20 nM CPT, ATP luminescence, 48 h; Potency, µM (series often up to 46.2 µM), for the others: at the highest dose activity change, negative = growth inhibition, hits mostly inhibitors; actives 12% (n = 420,000); AID 686979; note: potency is the fitted concentration of half-maximal effect; % is set by controls: 0 for no effect and ±100 for the full control effect; nearly all actives have a fitted effect of over 55% in size
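Chicken DT40 Tdp1-/- cells complemented with human TDP1, 400 cells/well, exposed to compounds plus 20 nM camptothecin for at least 48 h at 37 C; viability read as ATP content by CellTiter-Glo luminescence.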
MCF10A rerep – inducers of DNA re-replication in MCF 10A breast cells; actives 2.9% (n = 350,000); Potency, µM (series often up to 46.1 µM), inactives show at the top dose activity, positive = re-replication, actives largely listed as activators; AID 624296; MCF 10A DNA re-replication, Hoechst nuclear intensity, 48 h; note: potency is the fitted concentration of half-maximal effect; % of control where 0% means no effect; nearly all actives have a fitted effect of over 50% in size
SW480 rerep – DNA re-replication induction in SW480 cells | Potency, µM (doses to about 46.1 µM), without a hit: top-dose re-replication activation, hits mostly activators | SW480 DNA re-replication, Hoechst DNA content imaging, 48 h | actives 1.8% (n = 340,000); note: potency is the fitted concentration of half-maximal effect; % of control where 0% means no effect; nearly all actives have a fitted effect of over 55% in size
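Compounds, transferred as 23 nL by pin tool, were incubated with cells for 48 hr; DNA content per nucleus was then quantified by Hoechst staining and fluorescence plate imaging.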
IL1B secr inh – blocks inflammasome-driven IL-1 beta release | THP-1 LPS/ATP IL-1B secretion, AlphaLISA, 16 h; active compounds read low | activity change, % at 57.5 µM | actives 4.7% (n = 360,000) | AID 743279; in the data active = activity change below about -50%; inconclusive = mostly about -30% to -49%; note: % is set by controls: 0 for no effect and ±100 for the full control effect
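Secreted IL-1B measured by AlphaLISA bead assay after 16 h compound exposure of THP-1 cells; compounds (final up to 57.5 uM) added 1 h before LPS (250 ng/mL) and ATP (1.25 mM) stimulation; lower signal means less secretion.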
The depositor's hits bear a star; i = inactive; ? = inconclusive; nt = not tested or not shown; ! = not confirmed by another sample; [ ] = another dose, or the depositor's remark. Unless noted, calls come from the whole dose curve; as a rule, active = well fitted curve in the direction sought with a large enough effect; inconclusive = small, poorly fitted or top-dose-only effect, or another doubt; inactive = no such curve, though single readings can be large; an effect the other way counts as inactive or inconclusive.

SMILES	TDP1 cell noCPT	BCR signal inh	TDP1 cell CPT	MCF10A rerep	SW480 rerep	IL1B secr inh
Cc1noc(C)c1C(=O)N1CCC2(CC1)CN(Cc1cc(C(F)(F)F)cc(C(F)(F)F)c1)C2	-11%	nt	-4%	nt	nt	nt
C#C[C@]1(OC(C)=O)CC[C@H]2[C@@H]3CCC4=C[C@@H](OC(C)=O)CC[C@@H]4[C@H]3CC[C@@]21C	15µM*!	nt	?	11%	21%	nt
COc1cccc(NC(=O)c2cn(C3CCCCC3)c(=O)c3c2c2ccccc2n3C)c1	?	nt	-24%	nt	nt	nt
Cc1ccc(-c2nc3ccc(C)cn3c2Cc2cccc(F)c2)cc1	?	nt	?	nt	nt	-24
COc1ccc(CNC(=O)c2ccc(CNS(=O)(=O)c3ccc(OC)cc3)cc2)cc1	-3%	nt	-8%	nt	nt	nt
CCOCCCNC(=O)c1cc(=O)n(Cc2cccc(C)c2)c2ccccc12	21µM*	-11%	?	?	?	21
CCN(CC(=O)Nc1ccc(NC(C)=O)cc1)C(=O)CSc1ncnc2sc(C)c(C)c12	-27%	?	-15%	18%	4%	0
O=C(O)c1ccc(-c2sc(Nc3ccccc3)n[n+]2-c2ccc(F)cc2)cc1	-8%	-5%	-1%	-1%	5%[9.22 µM]	31
COc1ccc2nc3n(c(=O)c2c1)-c1cc2ccccc2cc1C(=O)NC3Cc1ccc(O)cc1 (centres undefined)	18µM*	nt	?	nt	nt	-23
Cc1nc2ccc(N)cc2s1	-18%	1%	0%	-4%	1%	34
C1=C[C@H]2CCCN3CC[C@@H]([C@@H]2[C@]32CO2)[C@H]1CCOCc1ccccc1	?	nt	?	nt	nt	-15
COc1cccc(NC(=O)c2ccc3c(O)c(S(=O)(=O)c4ccccc4)c(=O)[nH]c3c2)c1	?	?	23µM*	3%	17%	1
CC(C)(O)CN(C(=O)C(c1ccccc1)c1ccccc1)C1CCCCC1	?	nt	?	5%	11%	-63*
COc1ccc(CN2CCc3c([nH]c4ccccc34)C2)cc1Br	?	?	-21%	?	?	-19
Cc1nn(CC(=O)NCCCN2CCCC2=O)c(C)c1[N+](=O)[O-]	-12%	?	-18%	5%	?	-3
CC(NS(=O)(=O)c1c(N)n(C)c(=O)n(C)c1=O)c1ccccc1 (centres undefined)	?	4%	-1%	-4%	-2%	i
c1cnc2c(-c3nccc4c3[nH]c3ccccc34)cccc2c1	-11%[9.04 µM]	nt	17%[9.04 µM]	nt	nt	nt
F[B-](F)(F)c1cc2cc(Br)ccc2s1	-21%	nt	-13%	-5%	17%	-62*
CCC(C)N(C(=O)CSc1nnc(NC(C)C)s1)C1CCS(=O)(=O)C1 (centres undefined)	9%	3%	2%	-1%	-4%	-10
COc1ccc(/C=N/NC(=O)c2nnn(-c3nonc3N)c2-c2cccc(OC)c2)cc1	12%	7%	-4%	1%	-12%	-5
CCC(=O)Oc1ccc(NC(=O)c2ccc(S(=O)(=O)N3CCCC3)cc2)cc1	21µM*	nt	?	nt	nt	0
N#Cc1ccc(N[C@@H]2CCN3C(=O)c4ccccc4[C@@H]3C[C@H]2O)cc1	-14%	-1%	-12%	10%	-16%	15
NC(=S)n1[nH]c(-c2ccc([N+](=O)[O-])cc2)c(N=Nc2ccc(Cl)cc2)c1=O	?	10µM*	?	-8%	17%	-92*
Cc1ccc(S(=O)(=O)N2CCN(C(=O)COC(=O)CNC(=O)c3ccccc3F)CC2)c(C)c1	23%	nt	-31%	4%	-1%	-18
O=C(Nc1ccc(F)c(F)c1)C1CCCN1S(=O)(=O)c1ccc(F)cc1 (centres undefined)	?	11%	?	13%	4%	43
SMILES	TDP1 cell noCPT	BCR signal inh	TDP1 cell CPT	MCF10A rerep	SW480 rerep	IL1B secr inh
N/C(CCS(=O)(=O)c1ccc(Cl)cc1)=N\OC(=O)c1ccccc1Cl	?	?	-20%	7%	-31%	-51*
CCOC(=O)c1c(C)oc2nc(C)nc(N3CCN(c4cccc(C(F)(F)F)c4)CC3)c12	5.2µM*	nt	9.2µM*	nt	nt	nt
O=C1CCC/C1=c1\s/c(=C\c2cccnc2)c(=O)n1-c1ccccc1	16µM*	-1%	?	8%	1%	-75*
O=C1CCC/C=C\C[C@@H](CC(=O)N(CCO)Cc2ccccc2)C(=O)N[C@H](Cc2c[nH]c3ccccc23)CO1	16µM*	-4%	?	15%	-65%	-18
COc1ccc(OC)c(CN2CCC(CNC(=O)Nc3cccc(Cl)c3)CC2)c1	?	?	?	2%	4%	0
Cc1cc(C)cc(NC(=O)C2CCCN(c3nnc(C)c4c(C)n(-c5ccccc5)nc34)C2)c1 (centres undefined)	15µM*	nt	23µM*	nt	nt	nt
COc1ccccc1NC(=O)c1c(NCc2ccc(OC)c(OC)c2OC)sc2c1CCC2	23µM*	8%	?	nt	nt	nt
O=C(CN1C(=O)CCc2cc(S(=O)(=O)N3CCOCC3)ccc21)NCc1ccc(F)cc1	-6%	nt	-20%	nt	nt	nt
Cc1ccc(C(=O)Nc2cccc(C(F)(F)F)c2)cc1NC(=O)c1csc(-c2ccncc2)n1	4.1µM*	-3%	6.5µM*	18%	3%	26
CCn1c(=O)c2[nH]c(SC)nc2n(CC)c1=O	-8%	nt	3%	nt	nt	12
COc1cc(NC(=O)C2CCN(S(=O)(=O)c3c(C)noc3/C=C/c3ccccc3F)CC2)cc(OC)c1OC	23µM*	nt	?	nt	nt	nt
O=C(Nc1cnn(C23CC4CC(CC(C4)C2)C3)c1)c1cnn2c(C(F)(F)F)cc(-c3ccco3)nc12	16µM*	2%	18µM*	-15%	-15%	-80*
CSc1ncc(Cl)c(C(=O)Nc2cccc(Cl)c2)n1	?	?	-17%	?	-9%	30
C=CCN(c1ccccc1)S(=O)(=O)c1cccc(C(=O)N2CCN(c3ncccn3)CC2)c1	3.7µM*	3%	6.5µM*	?	12%	-2
CC(=O)OCCCNc1cc(SCc2ccco2)c2nonc2c1[N+](=O)[O-]	?	?	21µM*	?	?	-103*
CC(C)CNC(=O)c1coc(=O)c(Br)c1	0.82µM*	?	0.41µM*	21µM*	?	-29
Cc1ccc(OCC(=O)NNC(=O)c2ccc(NC(=O)C3CC3)cc2)c(C)c1	-14%	?	-4%	5%	-20%	10
O=C(c1cccc(C(F)(F)F)c1)C1CCCN(Cc2cccn2-c2ccccn2)C1 (centres undefined)	15µM*	?	15µM*	-3%	13%	-91*
COCCSc1ccccc1C(=O)N1CCCC(C)C1 (centres undefined)	-18%	-8%	-8%	-5%	-1%	-9
CCOc1ccc(-c2nnc(SCC(=O)N3CCNC3=O)o2)cc1	11%	-1%	-6%	?	3%	0
